Measured values published in PubChem BioAssay (Tox21).
Results filed as inconclusive are left out. Activity calls are given as the source filed them. Calls follow the shape of the full dose curve.

Legend:
[1] = biological target: Acetylcholinesterase (Homo sapiens) (UniProt P22303); assay: Acetylcholinesterase (AChE) small molecule antagonists: colormetric cell-based qHTS assay (AID 1347395); also: nearly all actives have a fitted effect of over 30% in size
Outline: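 Quantitative HTS in attached SH-SY5Y cells: 30 min compound exposure, then 90 min with acetylthiocholine and DTNB at 37 C; colour from thiocholine reports AChE activity.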

[2] = biological target: Acetylcholinesterase (Homo sapiens) (UniProt P22303); assay: Acetylcholinesterase (AChE) small molecule antagonists: enzyme-based qHTS assay (AID 1347397); settings: Potency: AChE enzyme activity inhibition; outcome: AChE enzyme activity inhibition; also: nearly all actives have a fitted effect of over 55% in size
Outline: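 Tox21 library chemicals are tested in qHTS format against recombinant human AChE. The enzyme, dispensed at 50 mU/mL, sits with compound for 30 min at room temperature. A DTNB–acetylthiocholine cocktail follows, and colour is read after 10 min.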

[3] = biological target: Acetylcholinesterase (Homo sapiens) (UniProt P22303); assay: Acetylcholinesterase (AChE) small molecule antagonists: fluorescence cell-based qHTS assay (AID 1347398); settings: Potency: AChE activity; outcome: AChE activity; also: nearly all actives have a fitted effect of over 50% in size
Outline: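 Cellular AChE inhibition: SH-SY5Y cells treated with test chemical for 30 min at 37 C, then acetylthiocholine hydrolysis followed over 40 min at room temperature via thiocholine-reactive Thiolite Green fluorescence (490/520 nm).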

[4] = biological target: Acetylcholinesterase (Homo sapiens) (UniProt P22303); assay: Acetylcholinesterase (AChE) small molecule antagonists: enzyme-based qHTS assay with human liver microsomes (AID 1347399); settings: Potency: qHTS inhibition; outcome: qHTS inhibition; also: nearly all actives have a fitted effect of over 60% in size
Outline: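 Recombinant human AChE (50 mU/mL in the enzyme mix) and human liver microsomes (0.25 mg/mL final) were preincubated with compound and NADPH (0.25 mg/mL final) for 30 min at 37 C. Acetylthiocholine/DTNB was then added; thiocholine was read colorimetrically after 10 min at room temperature.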
% is scaled to controls: 0 for no effect and ±100 for the full control effect.

Chain of Acetylcholinesterase (Homo sapiens) (P22303 whole entry, looked up): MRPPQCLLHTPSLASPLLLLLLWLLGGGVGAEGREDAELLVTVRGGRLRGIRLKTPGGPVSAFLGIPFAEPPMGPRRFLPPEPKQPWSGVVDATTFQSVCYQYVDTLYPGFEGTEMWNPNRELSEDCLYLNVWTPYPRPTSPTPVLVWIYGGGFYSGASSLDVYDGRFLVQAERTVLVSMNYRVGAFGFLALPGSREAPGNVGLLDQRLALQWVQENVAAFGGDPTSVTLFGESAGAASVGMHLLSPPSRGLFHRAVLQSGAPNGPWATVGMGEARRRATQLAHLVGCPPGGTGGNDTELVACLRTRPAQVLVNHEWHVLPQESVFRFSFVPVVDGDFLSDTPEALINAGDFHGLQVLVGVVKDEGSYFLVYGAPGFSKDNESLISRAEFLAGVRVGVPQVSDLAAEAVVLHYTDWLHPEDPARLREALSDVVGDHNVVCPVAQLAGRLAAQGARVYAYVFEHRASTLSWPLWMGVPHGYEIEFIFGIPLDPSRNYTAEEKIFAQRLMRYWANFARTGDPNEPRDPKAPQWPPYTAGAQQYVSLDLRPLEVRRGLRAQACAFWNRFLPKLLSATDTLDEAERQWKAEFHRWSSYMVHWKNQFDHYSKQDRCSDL

O=P(O)(O)C(O)(Cc1cccnc1)P(=O)(O)O
inactive: Potency [1] | Potency [2] | Potency [3] | Potency [4]

O=C(O)c1cccnc1Nc1cccc(C(F)(F)F)c1
inactive: Potency [1] | Potency [2] | Potency [3] | Potency [4]

COCCc1ccccn1
inactive: Potency [1] | Potency [2] | Potency [3] | Potency [4]

CNCc1cc(F)ccc1Oc1ccc(Cl)c(Cl)c1
inactive: Potency [1] | Potency [2] | Potency [3] | Potency [4]

Cc1ccccc1N1C(=O)c2cc(S(N)(=O)=O)c(Cl)cc2NC1C (stereo not given)
inactive: Potency [1] | Potency [2] | Potency [3] | Potency [4]

CC1=CCC(=C(C)C)CC1
inactive: Potency [1] | Potency [2] | Potency [3] | Potency [4]

Cc1ccc(O)cn1
inactive: Potency [1] | Potency [2] | Potency [3] | Potency [4]

OC[C@H]1O[C@@H]2O[C@H]3[C@H](O)[C@@H](O)[C@@H](O[C@H]4[C@H](O)[C@@H](O)[C@@H](O[C@H]5[C@H](O)[C@@H](O)[C@@H](O[C@H]6[C@H](O)[C@@H](O)[C@@H](O[C@H]7[C@H](O)[C@@H](O)[C@@H](O[C@H]8[C@H](O)[C@@H](O)[C@@H](O[C@H]9[C@H](O)[C@@H](O)[C@@H](O[C@H]1[C@H](O)[C@H]2O)O[C@@H]9CO)O[C@@H]8CO)O[C@@H]7CO)O[C@@H]6CO)O[C@@H]5CO)O[C@@H]4CO)O[C@@H]3CO
inactive: Potency [1] | Potency [2] | Potency [3] | Potency [4]

CCOc1cccc(N)c1
inactive: Potency [1] | Potency [2] | Potency [3] | Potency [4]

CC(C)C1CCC(O)CC1 (stereo not given)
inactive: Potency [1] | Potency [2] | Potency [3] | Potency [4]

CCOC(=O)C(=O)c1csc(NC=O)n1
inactive: Potency [1] | Potency [2] | Potency [3] | Potency [4]

CC1=CCC(C(C)C)C=C1 (stereo not given)
inactive: Potency [1] | Potency [2] | Potency [3] | Potency [4]

CCCCCCCCCCCCCCCCCCCl
inactive: activity, negative = inhibition [1] -3.15% [at 10.5 µM] | activity change, negative = inhibition [2] -0.128% [at 10.5 µM] | activity change, negative = inhibition [3] 5.41% [at 10.5 µM] | activity change, negative = inhibition [4] 0.243% [at 10.5 µM]

CCC=CC#N
inactive: Potency [1] | Potency [2] | Potency [3] | Potency [4]

CC(=O)C=O
inactive: Potency [1] | Potency [2] | Potency [3] | Potency [4]

CN(Cc1ccc(C(C)(C)C)cc1)Cc1cccc2ccccc12
inactive: Potency [1] | Potency [2] | Potency [3] | Potency [4]

CCCCCCNC(=O)n1cc(F)c(=O)[nH]c1=O
inactive: Potency [1] | Potency [2] | Potency [3] | Potency [4]

COC(=O)c1ccc(I)cc1S(=O)(=O)NC(=O)Nc1nc(C)nc(OC)n1
inactive: Potency [1] | Potency [2] | Potency [3] | Potency [4]

Cc1ccnc2ccccc12
inactive: Potency [1] | Potency [2] | Potency [3] | Potency [4]

Nc1ccc(F)cc1F
inactive: Potency [1] | Potency [2] | Potency [3] | Potency [4]

C=CCn1c(=O)n(CC=C)c(=O)n(CC=C)c1=O
inactive: Potency [1] | Potency [2] | Potency [3] | Potency [4]

Cc1c[nH]c(=S)[nH]c1=O
inactive: Potency [1] | Potency [2] | Potency [3] | Potency [4]

Cc1ccc(Cl)c(OCC(O)CNC(C)(C)C)c1 (stereo not given)
inactive: Potency [1] | Potency [2] | Potency [3] | Potency [4]

Cc1ccc(=O)n(-c2ccccc2)c1
inactive: Potency [1] | Potency [2] | Potency [3] | Potency [4]

CN1CCN(CC(=O)N2c3ccccc3C(=O)Nc3cccnc32)CC1
inactive: activity, negative = inhibition [1] 0.44% [at 10.5 µM] | activity change, negative = inhibition [2] 0.584% [at 10.5 µM] | activity change, negative = inhibition [3] 5.87% [at 10.5 µM] | activity change, negative = inhibition [4] -0.472% [at 10.5 µM]

NS(=O)(=O)c1ccccc1Cl
inactive: Potency [1] | Potency [2] | Potency [3] | Potency [4]

O=C(CS)OCCOC(=O)CS
inactive: Potency [1] | Potency [2] | Potency [3] | Potency [4]

COC(C)OC
inactive: Potency [1] | Potency [2] | Potency [3] | Potency [4]

N=C(N)N1CCc2ccccc2C1
inactive: activity, negative = inhibition [1] 3.08% [at 10.5 µM] | activity change, negative = inhibition [2] 0.139% [at 10.5 µM] | activity change, negative = inhibition [3] -0.69% [at 10.5 µM] | activity change, negative = inhibition [4] 2.85% [at 10.5 µM]

CCCCCCCCCCOCC(O)CN (stereo not given)
inactive: Potency [1] | Potency [2] | Potency [3] | Potency [4]

Cn1cnc2ncnc(N)c21
inactive: Potency [1] | Potency [2] | Potency [3] | Potency [4]

CC(C(=O)O)c1ccc2c(c1)[nH]c1ccc(Cl)cc12 (stereo not given)
inactive: Potency [1] | Potency [2] | Potency [3] | Potency [4]

Cc1cccc(Cl)c1
inactive: Potency [1] | Potency [2] | Potency [3] | Potency [4]

CC(=O)c1ccc2c(c1)Cc1ccccc1-2
inactive: Potency [1] | Potency [2] | Potency [3] | Potency [4]

CCN(CC)C(=O)N(CC)CC
inactive: Potency [1] | Potency [2] | Potency [3] | Potency [4]

O=C1c2ccccc2-c2ccccc21
inactive: Potency [1] | Potency [2] | Potency [3] | Potency [4]

CCC(C)C1CCCCC1=O (stereo not given)
inactive: Potency [1] | Potency [2] | Potency [3] | Potency [4]

C=C(C)[C@@H]1CCC2=CCC[C@@H](C)[C@]2(C)C1
inactive: Potency [1] | Potency [2] | Potency [3] | Potency [4]

CCC/C=C/CO
inactive: Potency [1] | Potency [2] | Potency [3] | Potency [4]

COc1ccc2c(c1OC)C(=O)O[C@@H]2[C@H]1c2c(cc3c(c2OC)OCO3)CCN1C
inactive: Potency [1] | Potency [2] | Potency [3] | Potency [4]
